Where “and” joins values, the source holds several entries; their conditions need not be identical. Identical values can stand only once. Results filed as inconclusive are left out. Where a call stands in place of a potency, no number is given. A structure can be active in one record and inactive in another. Unmarked numbers belong to inactive results. Calls of active or inactive are those of the source. The call rests on the fitted dose curve; in most records, active means well fitted curve in the direction sought with a large enough effect; inconclusive means small, poorly fitted or top-dose-only effect, or another doubt; inactive means no such curve, though single readings can be large; an effect the other way counts as inactive or inconclusive.
What was measured:
CRL-7250 = normal cell line; assay: Cytotoxic Profiling of Annotated Libraries Using Quantitative High-Throughput Screening (AID 1296008); settings: Five cell lines viability, CellTiter-Glo ATP luminescence, 48-72 h; max response: active compounds read low; further: nearly all actives have a fitted effect of over 60% in size
Outline: (§1)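 Compounds were pin-transferred onto cells and incubated 48 or 72 hr at 37 degree Celsius, 95% humidity. CellTiter-Glo was added, plates sat 10 min at room temperature, then ATP-coupled luminescence was imaged as the viability read-out.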

HEK293 = assay: as above; settings: Five cell lines viability, CellTiter-Glo ATP luminescence, 48-72 h; max response: active compounds read low
Outline: as §1

HaCat [1] = assay: as above; settings: Five cell lines viability, CellTiter-Glo ATP luminescence, 48-72 h; max response: active compounds read low
Outline: as §1

NIH3T3 [2] = assay: as above; settings: Five cell lines viability, CellTiter-Glo ATP luminescence, 48-72 h; max response: active compounds read low
Outline: as §1

HACAT [3] = assay: qHTS assay to identify novel small-molecules to repurpose for Merkel cell carcinoma treatment (AID 1296009); settings: MCC and control cell lines, CellTiter-Glo viability, 72 h; at 44.8 µM (top of the series) unless noted; further: nearly all actives have a fitted effect of over 60% in size
Outline: (§2)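 Cells exposed to NPC (8-point) and MIPE (11-point) compound dilutions for 72 hr at 37 degree celsius; viability read by CellTiter-Glo luminescence, normalized to no-cell and DMSO in-plate controls.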

HEK293T [4] = assay: as above; settings: MCC and control cell lines, CellTiter-Glo viability, 72 h; at 44.8 µM (top of the series) unless noted
Outline: as §2

MCC-13 = assay: as above; settings: MCC and control cell lines, CellTiter-Glo viability, 72 h; series mostly up to 46 µM
Outline: as §2

MCC-26 = assay: as above; settings: MCC and control cell lines, CellTiter-Glo viability, 72 h; series mostly up to 46 µM
Outline: as §2

MKL-1 = assay: as above; settings: MCC and control cell lines, CellTiter-Glo viability, 72 h; series mostly up to 46 µM
Outline: as §2

MKL-2 = assay: as above; settings: MCC and control cell lines, CellTiter-Glo viability, 72 h; series mostly up to 46 µM
Outline: as §2

NIH3T3 [5] = assay: as above; settings: MCC and control cell lines, CellTiter-Glo viability, 72 h; at 44.8 µM (top of the series) unless noted
Outline: as §2

UISO = assay: as above; settings: MCC and control cell lines, CellTiter-Glo viability, 72 h; series mostly up to 46 µM
Outline: as §2

WaGa = assay: as above; settings: MCC and control cell lines, CellTiter-Glo viability, 72 h; series mostly up to 46 µM
Outline: as §2

C33A = assay: Primary qHTS to identify gynecologic anti-cancer compounds using libraries of approved drugs and bioactive compounds (AID 1345084); settings: Gynecologic cancer cell panel viability, ATPlite luminescence, 48 h; series mostly up to 57.5 µM; further: nearly all actives have a fitted effect of over 55% in size
Outline: (§3)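 Five-concentration response, 48 h; readout is ATP-driven luciferase luminescence.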

CAOV3 = assay: as above; settings: Gynecologic cancer cell panel viability, ATPlite luminescence, 48 h; series mostly up to 57.5 µM
Outline: as §3

CASKI = assay: as above; settings: Gynecologic cancer cell panel viability, ATPlite luminescence, 48 h; series mostly up to 57.5 µM
Outline: as §3

Es-2 = assay: as above; settings: Gynecologic cancer cell panel viability, ATPlite luminescence, 48 h; series mostly up to 57.5 µM
Outline: as §3

HeLa = assay: as above; settings: Gynecologic cancer cell panel viability, ATPlite luminescence, 48 h; series mostly up to 57.5 µM
Outline: as §3

Hek293T [6] = assay: as above; settings: Gynecologic cancer cell panel viability, ATPlite luminescence, 48 h, control line for the selectivity index; series mostly up to 57.5 µM
Outline: as §3

KB-3-1 = assay: Cytotoxic Profiling of Annotated Libraries Using Quantitative High-Throughput Screening (AID 1296008); settings: Five cell lines viability, CellTiter-Glo ATP luminescence, 48-72 h; max response: active compounds read low; further: nearly all actives have a fitted effect of over 60% in size
Outline: as §1
Potency means the concentration at half of the fitted maximal effect.

## NC(=Nc1ccccc1)Nc1ccccc1
CRL-7250
  max response: -3.1%
HEK293
  outcome: inactive
HaCat [1]
  max response: 2.68%
  outcome: inactive
NIH3T3 [2]
  max response: -0.581%
  outcome: inactive
HACAT [3]
  outcome: inactive
HEK293T [4]
  outcome: inactive
MCC-13
  Potency: inactive
MCC-26
  Potency: inactive
MKL-1
  Potency: inactive
MKL-2
  Potency: inactive
NIH3T3 [5]
  outcome: inactive [at 92 µM]
UISO
  Potency: inactive
WaGa
  Potency: inactive
C33A
  Potency: inactive
CAOV3
  Potency: inactive
CASKI
  Potency: inactive
Es-2
  Potency: inactive
HeLa
  Potency: inactive
Hek293T [6]
  Potency: inactive

## CCCOc1ccccc1-c1nc2n[nH]nc2c(=O)[nH]1
CRL-7250
  max response: -0.525%
HEK293
  max response: 2.92%
HaCat [1]
  outcome: inactive
KB-3-1
  max response: -27%
NIH3T3 [2]
  max response: -1.31%
HACAT [3]
  outcome: inactive
MCC-13
  Potency: inactive
MCC-26
  Potency: inactive
MKL-1
  Potency: inactive
MKL-2
  Potency: inactive
UISO
  Potency: inactive
WaGa
  Potency: inactive
C33A
  Potency: inactive
CAOV3
  Potency: inactive
CASKI
  Potency: inactive
Es-2
  Potency: inactive
HeLa
  Potency: inactive
Hek293T [6]
  Potency: inactive

## CN(C)C(=O)Oc1cccc([N+](C)(C)C)c1
CRL-7250
  outcome: inactive
HEK293
  outcome: inactive
HaCat [1]
  outcome: inactive
KB-3-1
  max response: 3.68%
NIH3T3 [2]
  max response: 1.77%
HACAT [3]
  outcome: inactive
HEK293T [4]
  outcome: inactive
MCC-13
  Potency: inactive
MCC-26
  Potency: inactive
MKL-1
  Potency: inactive
MKL-2
  Potency: inactive
UISO
  Potency: inactive
WaGa
  Potency: inactive
C33A
  Potency: inactive
CASKI
  Potency: inactive
Es-2
  Potency: inactive
Hek293T [6]
  Potency: inactive

## Cc1cc(C)c(/C=C2\C(=O)Nc3ccccc32)[nH]1
CRL-7250
  max response: -6.15%
HEK293
  outcome: inactive
HaCat [1]
  max response: -11.3%
KB-3-1
  max response: -3.51%
NIH3T3 [2]
  max response: -17.1%
HEK293T [4]
  outcome: inactive
MCC-13
  Potency: inactive
MCC-26
  Potency: inactive
MKL-1
  Potency: inactive
MKL-2
  Potency: inactive
WaGa
  Potency: inactive
C33A
  Potency: inactive
CAOV3
  Potency: inactive
CASKI
  Potency: inactive
Es-2
  Potency: inactive
Hek293T [6]
  Potency: inactive

## NC/C=C/C(=O)O
CRL-7250
  max response: -5.1%
HEK293
  outcome: inactive
HaCat [1]
  outcome: inactive
KB-3-1
  max response: 3.52%
NIH3T3 [2]
  max response: -7.89%
HACAT [3]
  outcome: inactive
HEK293T [4]
  outcome: inactive
MCC-13
  Potency: inactive
MCC-26
  Potency: inactive
MKL-1
  Potency: inactive
MKL-2
  Potency: inactive
UISO
  Potency: inactive
WaGa
  Potency: inactive
C33A
  Potency: inactive
CAOV3
  Potency: inactive
CASKI
  Potency: inactive
Es-2
  Potency: inactive
Hek293T [6]
  Potency: inactive

## CC(=O)[C@]1(O)Cc2c(O)c3c(c(O)c2[C@@H](O[C@H]2C[C@H](N)[C@H](O)[C@H](C)O2)C1)C(=O)c1ccccc1C3=O
CRL-7250
  Potency: 237 nM (active)
HEK293
  Potency: 33.5 nM (active)
HaCat [1]
  Potency: 59.6 nM (active)
KB-3-1
  Potency: 4610 nM (active)
NIH3T3 [2]
  Potency: 84.1 nM (active)
MCC-13
  Potency: 3760 nM (active)
MCC-26
  Potency: 1330 nM (active)
MKL-1
  Potency: 119 nM (active)
MKL-2
  Potency: 94.4 nM (active)
UISO
  Potency: 422 nM (active)
WaGa
  Potency: 106 nM (active)
C33A
  Potency: 501 nM (active)
CASKI
  Potency: 1000 nM (active)
Es-2
  Potency: 1000 nM (active)
Hek293T [6]
  Potency: 708 nM (active)

## FC(F)(F)c1ccccc1-n1ccnc1
CRL-7250
  outcome: inactive
HEK293
  max response: -1.59%
HaCat [1]
  outcome: inactive
KB-3-1
  max response: 22%
NIH3T3 [2]
  max response: -5.68%
HACAT [3]
  outcome: inactive
MCC-13
  Potency: inactive
MCC-26
  Potency: inactive
MKL-2
  Potency: inactive
UISO
  Potency: inactive
WaGa
  Potency: inactive
C33A
  Potency: inactive
CAOV3
  Potency: inactive
CASKI
  Potency: inactive
Es-2
  Potency: inactive
HeLa
  Potency: inactive
Hek293T [6]
  Potency: inactive

## CCCCOCCOCCOCc1cc2c(cc1CCC)OCO2
CRL-7250
  Potency: 61800 nM (active)
  max response: 0.375%
HaCat [1]
  max response: 2.25% and -5.48%
KB-3-1
  max response: -1.58% and -16.8%
NIH3T3 [2]
  max response: -13.2% and 0.929%
MCC-13
  Potency: inactive
MCC-26
  Potency: inactive
MKL-2
  Potency: inactive
UISO
  Potency: inactive
WaGa
  Potency: inactive
C33A
  Potency: inactive
CAOV3
  Potency: inactive
CASKI
  Potency: inactive
Es-2
  Potency: inactive
HeLa
  Potency: inactive
Hek293T [6]
  Potency: inactive

## Cc1ccc(S(=O)(=O)NC(=O)NN2CCCCCC2)cc1
CRL-7250
  outcome: inactive
HEK293
  max response: -0.0062%
HaCat [1]
  max response: 3.13%
KB-3-1
  max response: 3.88%
NIH3T3 [2]
  max response: 0.771%
MCC-13
  Potency: inactive
MCC-26
  Potency: inactive
MKL-1
  Potency: inactive
MKL-2
  Potency: inactive
UISO
  Potency: inactive
WaGa
  Potency: inactive
C33A
  Potency: inactive
CAOV3
  Potency: inactive
CASKI
  Potency: inactive
Es-2
  Potency: inactive
HeLa
  Potency: inactive
Hek293T [6]
  Potency: inactive

## CCN1CCc2nc(N)oc2CC1
CRL-7250
  max response: 2.68%
HEK293
  outcome: inactive
HaCat [1]
  outcome: inactive
KB-3-1
  max response: 2.16%
NIH3T3 [2]
  max response: -2.66%
HACAT [3]
  outcome: inactive
HEK293T [4]
  outcome: inactive
MCC-13
  Potency: inactive
MCC-26
  Potency: inactive
MKL-2
  Potency: inactive
UISO
  Potency: inactive
WaGa
  Potency: inactive
C33A
  Potency: inactive
CAOV3
  Potency: inactive
CASKI
  Potency: inactive
Es-2
  Potency: inactive
Hek293T [6]
  Potency: inactive

## CC(C)(C)NCC(O)c1cc(O)cc(O)c1 (stereo not drawn)
CRL-7250
  max response: -15.1%
HEK293
  max response: -2.84%
HaCat [1]
  max response: 4.23%
KB-3-1
  max response: -2.33%
NIH3T3 [2]
  max response: 3.49%
MCC-13
  Potency: inactive
MCC-26
  Potency: inactive
MKL-1
  Potency: inactive
MKL-2
  Potency: inactive
UISO
  Potency: inactive
WaGa
  Potency: inactive
C33A
  Potency: inactive
CAOV3
  Potency: inactive
CASKI
  Potency: inactive
Es-2
  Potency: inactive
Hek293T [6]
  Potency: inactive

— PubChem BioAssay (NCATS)
